Only some compounds are listed: those with a hit (about 19% of all), similar ones and a draw of the others.
TDP1 inh: blocks human tyrosyl-DNA phosphodiesterase 1. Q9NUW8. recombinant TDP1, AlphaScreen DNA substrate cleavage. Potency, µM (doses to about 130 µM), for the others: top-dose activity change, negative = inhibition, most hits filed as inhibitors. 350,000 compounds, 0.28% hits; note: potency is the fitted concentration of half-maximal effect; nearly all actives have a fitted effect of over 40% in size
Target sequence (Q9NUW8 whole entry, looked up): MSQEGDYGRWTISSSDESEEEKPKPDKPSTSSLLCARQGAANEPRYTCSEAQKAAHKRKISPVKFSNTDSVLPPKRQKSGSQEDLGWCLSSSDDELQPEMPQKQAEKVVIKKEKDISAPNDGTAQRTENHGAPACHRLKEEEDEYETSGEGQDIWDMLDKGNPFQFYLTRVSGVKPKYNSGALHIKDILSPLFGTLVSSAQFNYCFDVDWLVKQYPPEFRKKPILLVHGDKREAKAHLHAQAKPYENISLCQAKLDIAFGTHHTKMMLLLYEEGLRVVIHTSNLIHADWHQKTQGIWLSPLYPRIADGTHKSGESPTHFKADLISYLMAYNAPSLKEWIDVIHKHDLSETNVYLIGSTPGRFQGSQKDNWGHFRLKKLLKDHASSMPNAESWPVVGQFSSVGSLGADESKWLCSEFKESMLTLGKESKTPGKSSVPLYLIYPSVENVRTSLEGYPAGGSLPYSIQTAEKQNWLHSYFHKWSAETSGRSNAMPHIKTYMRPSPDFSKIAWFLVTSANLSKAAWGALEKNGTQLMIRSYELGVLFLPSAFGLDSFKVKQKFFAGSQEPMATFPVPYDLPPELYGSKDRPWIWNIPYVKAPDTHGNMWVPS
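Recombinant human Tdp1 (E. coli-expressed, 1 nM final) preincubated with compounds 15 min at room temperature, then 5'-biotin/3'-phosphotyrosine-FITC DNA substrate (15 nM final) added for 5 min. AlphaScreen beads (10 ug/ml final) added 10 min; cleavage lowers signal.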
IL1B secr inh: inhibitors of inflammasome signaling (IL-1 beta secretion); THP-1 LPS/ATP IL-1B secretion, AlphaLISA, 16 h; active compounds read low; AID 743279; 360,000 compounds, 4.7% hits; activity change, % at 57.5 µM; in the data active = activity change below about -50%; inconclusive = mostly about -30% to -49%
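THP-1 cells pretreated 1 hr with compounds (up to 57.5 uM final), then stimulated with LPS (250 ng/mL final) plus ATP (1.25 mM final); secreted IL-1B measured by AlphaLISA after 16 hr, decreased signal indicating inhibition.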
ELG1 repair inh: blocks ELG1-dependent DNA repair in HEK293T cells. HEK293T ELG1-luciferase reporter, luminescence, 16 h; DNA damage induced by 5-fluorouridine. Potency, µM (series often up to 46.1 µM), without a hit: top-dose activity change, negative = inhibition, actives largely listed as inhibitors. 330,000 compounds, 2.3% hits. AID 504467; note: potency is the fitted concentration of half-maximal effect; nearly all actives have a fitted effect of over 55% in size
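In this reporter screen, reduction of luminescence relative to DMSO vehicle indicated activity. Compounds and 5-fluorouridine were added together to 2,000 cells per well, incubated for 16 hr at 37 °C, then developed with ONE-Glo.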
DT40 TDP1 no CPT: qHTS for Inhibitors of human tyrosyl-DNA phosphodiesterase 1 (TDP1): qHTS in cells in absence of CPT; DT40 Tdp1-/- hTDP1 cells, no CPT, ATP luminescence, 48 h; Potency, µM (doses to about 46.2 µM), for the others: at the top dose activity change, negative = growth inhibition, hits mostly inhibitors; 420,000 compounds, 15% hits; AID 686978, 2013; note: potency is the fitted concentration of half-maximal effect; nearly all actives have a fitted effect of over 55% in size
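Compound effects on proliferation are scored in DT40 Tdp1-/-;hTDP1 cells in the absence of CPT. ATP levels (CellTiter-Glo luminescence) are recorded after a ≥48 hr, 37 °C incubation.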
TDP1 cell CPT: DT40-hTDP1 cell growth loss with CPT; 420,000 compounds, 12% hits; AID 686979; chicken DT40 Tdp1-/-;hTDP1 cells + 20 nM CPT, ATP luminescence, 48 h; Potency, µM (series often up to 46.2 µM), for inactives: at the highest dose activity change, negative = growth inhibition, hits mostly inhibitors; note: potency is the fitted concentration of half-maximal effect; nearly all actives have a fitted effect of over 55% in size
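Chicken DT40 Tdp1-/- cells complemented with human TDP1, 400 cells/well, exposed to compounds plus 20 nM camptothecin for at least 48 h at 37 C; viability read as ATP content by CellTiter-Glo luminescence.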
Giardia killer: Giardia lamblia killing; 340,000 compounds, 0.15% hits; AID 540267; activity change, % at 7.66 µM, hits read low; Giardia lamblia trophozoite viability; in the data active = activity change below about -80%; inconclusive = between about -30% and that limit;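 note: parasites exposed to compound for two days anaerobically before the ATP read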
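Trophozoites 100 cells/well + cpd; 48 hrs, 37 deg C, anaerobic. ATPLite 1-Step added, 15-30 min RT, luminescence read (ATP-based viability).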
An asterisk follows results filed as active; ? = inconclusive; · = no result shown; ! = a repeat was not active; [ ] = another dose, or the depositor's remark. Unless noted, calls come from the whole dose curve; as a rule, active = well fitted curve in the direction sought with a large enough effect; inconclusive = small, poorly fitted or top-dose-only effect, or another doubt; inactive = no such curve, though single readings can be large; an effect the other way counts as inactive or inconclusive. % is set by controls: 0 for no effect and ±100 for the full control effect.

SMILES	TDP1 inh	IL1B secr inh	ELG1 repair inh	DT40 TDP1 no CPT	TDP1 cell CPT	Giardia killer
CN(C)S(=O)(=O)c1ccc(N2CCCC2)c(C(=O)OCC(=O)N2CCN(c3ccccc3)CC2)c1	·	-8	-18%	?	?	24
CC1=C(C)/C(=N\OC(=O)/C=C/c2ccccc2)C=CC1=O	8%	37	14%	13µM*	13µM*	-12
O=C(/C=C/c1ccc(F)cc1)NCCC1=CCCCC1	4%	-17	?	16µM*	21µM*	-1
Cc1ccccc1-c1cc(-c2ccccc2O)n[nH]1	9%	-9	?	23µM*	21µM*	6
CC(=O)Nc1ccc(S(=O)(=O)N(Cc2ccccc2)c2ccccc2)cc1	0%	24	-6%	?	-2%	10
Cc1ccccc1SCC(=O)OCC(=O)NCCNC(=O)COC(=O)CSc1ccccc1C	-9%[0.505 µM]	27	?	0%	-1%	-5
COc1ccc(C(=O)OCCc2sc[n+](CC(=O)c3ccccc3)c2C)cc1	6%	-55*	-8%	?	?	-22
Cc1ccc(S(=O)(=O)N2CCCc3cc(NS(=O)(=O)c4cccc(Cl)c4)ccc32)cc1	4%	·	·	21µM*	21µM*	·
CCC1(CC)Cc2ccccc2C(=O)N1	·	6	-3%	-1%	3%	-5
O=C(Nc1ccc(NC(=O)c2cccc([N+](=O)[O-])c2)cc1)c1cccc([N+](=O)[O-])c1	·	-4	?	-37%	-1%	0
COc1ccc(-c2n[nH]c3c2CN(C(=O)c2ccc(OC)c(OC)c2)CC3)cc1	6%	1	?	8.2µM*	8.2µM*	19
Cc1ccc(C)c(NC(=O)c2ccc3c(c2)CCN3S(C)(=O)=O)c1	2%	-13	·	?	?	·
CCn1c(C(=O)NCc2cccc(Br)c2)cc2oc3ccccc3c21	6%	·	·	15µM*	?	·
CCCCN(CC)CCCNC(=O)c1cc2c(-c3ccc(OC)c(OC)c3)nn(C)c2s1	-2%	-70*	23%	?	?	-10
NC(N)=NN=Cc1ccnc2ccccc12	·	-104*	·	?	15µM*	·
CCCNC(=O)c1ccc2c(c1)ncn2-c1ccccc1OC	1%	20	?	?	3%	-15
COc1ccc(CCNC(=O)c2coc(=O)c(Br)c2)cc1	·	0	?	1.3µM*	0.65µM*	0
Cc1ccccc1OCC(=O)Nc1ccc(OCc2cc(=O)n3ccccc3n2)cc1	0%	·	·	-4%	25%	·
Cc1ccc2nc(N3CCN(c4ccccc4)CC3)c3nnnn3c2c1	-3%	·	·	-18%	-22%	·
CN(CCc1ccccc1)C(=O)c1ccc(NC(=O)Cc2ccc(NC(=O)C3CCCN(C(=O)C4CCC4)C3)cc2)cc1 (stereo not given)	·	-4	·	13µM*	13µM*	11
COCC(=O)Nc1ccc(N2CCOCC2)c(S(=O)(=O)Nc2ccccc2OC)c1	1%	-2	13%	?	-19%	-14
CCOc1ccc(S(=O)(=O)N2CCC(C(=O)Nc3ccccc3N3CCCC3)CC2)cc1	·	?	·	21µM*	?	·
Cc1cccc(NC(=O)CCc2ccc(N3C(N)=NC(N)=NC3(C)C)cc2)c1	·	5	·	0.37µM*	0.33µM*	·
CN(C)CCCNC(=S)NCC(c1ccc(Cl)cc1Cl)c1c[nH]c2ccccc12 (stereo not given)	13%	-104*	?	?	?	-6
COc1ccc2c(CN(C)c3ccccc3)cc(=O)oc2c1	10%	-3	7%	?	29µM*	24
SMILES	TDP1 inh	IL1B secr inh	ELG1 repair inh	DT40 TDP1 no CPT	TDP1 cell CPT	Giardia killer
CC1=C2[C@H](/C=C(\C)C(=O)O)CC[C@@H](C)[C@H]2CC1	12%	·	·	·	·	·
CCOCCn1c(CN2CCN(c3ccccc3)CC2)nc2c1c(=O)n(C)c(=O)n2C	·	16	·	16µM*	16µM*	-5
Cc1ccnc(SCc2ccc(C(=O)O)cc2)n1	·	9	0%	?	?	14
COc1ccc(CN2C(=O)CN(C3CCCCCC3)C(=O)C2c2ccc(F)cc2)cc1 (stereo not given)	-3%	-14	-4%	?	?	8
CCCCN1C(N)=NC[C@@H]1c1ccccc1	·	-12	·	13µM*	16µM*	-6
COc1ccc(/C=N/N2C(C)CCCC2C)cc1O (stereo not given)	·	45	23%	7%	9%	-10
CCC(C)CCN1C(Nc2ccccc2)=NC[C@@H]1Cc1ccccc1 (stereo not given in full)	·	?	7%	16µM*	21µM*	-24
COc1ccc(C2(CNC(=O)c3ccccc3)CCOCC2)cc1	0%	·	5%	-3%	-3%	5
CCCC(C(=O)NC1CCCC1)N(Cc1ccccc1Cl)C(=O)c1snc(C(N)=O)c1N (stereo not given)	7%	?	-16%	-19%	-25%	10
CCC(C)(C)n1nnnc1CN(Cc1cc2cc(OC)ccc2[nH]c1=O)C1CCCC1	4%	-53*	?	?	?	23
CN(CC(=O)Nc1ccc(Cl)c(C(F)(F)F)c1)C(=O)c1cccc2cccnc12	0%	-26	-19%	23µM*	?	7
CCCCn1c2nc3ccccc3nc2c2c(=O)n(CCC(C)C)cnc21	2%	18	?	-24%	-15%	-19
COc1ccc(CNc2ncnc3c2[nH]c2ccccc23)cc1	5%	-108*	2.1µM*	5.8µM*	10µM*	16
C=CCC[C@@H](Cc1ccc(F)cc1)C(=O)OC[C@H](Cc1c[nH]c2ccccc12)NC(=O)[C@@H](CC=C)CC(=O)N[C@@H](CO)Cc1ccccc1	1%	-3	-20%	?	21µM*	-1
CC(Oc1ccc2ccccc2c1)C(=O)NNC(=O)Nc1ccccc1 (stereo not given)	3%	0	0%	-15%	-3%	-8
Cc1ccccc1C(=O)Nc1ccnn1C1CCN(Cc2cnn(C)c2)CC1	5%	0	2%	-8%	-5%	1
COC(=O)N/N=C\c1ccccc1OC/C=C/c1ccccc1	4%[56.1 µM]	-65*	?	?	?	17
Cc1ccc(Nc2nnc(SC(C)C(=O)NCC3CCCO3)s2)cc1 (stereo not given)	0%	-7	?	-16%	?	-5
O=C1CC(=O)N(Cc2ccco2)C(=O)N1	10µM*	17	0%	-1%	6%	-2
COc1ccc(CN(C(=O)Nc2cc(C)ccc2C)C2CCN(C(C)=O)CC2)cc1	2%	·	·	?	-7%	·
C=CC[C@H](CC(=O)N(CCO)Cc1ccccc1)C(=O)N[C@@H](COC(=O)[C@@H](CC=C)CC(=O)OC(C)(C)C)Cc1c[nH]c2ccccc12	4%	?	18µM*	?	?	15

Screens (PubChem)
